Screening results: PubChem BioAssay, National Center for Advancing Translational Sciences (NCATS)
TDP1 cell CPT – qHTS for Inhibitors of human tyrosyl-DNA phosphodiesterase 1 (TDP1): qHTS in cells in presence of CPT | chicken DT40 Tdp1-/-;hTDP1 cells + 20 nM CPT, ATP luminescence, 48 h | Potency, µM (series often up to 46.2 µM), hits mostly inhibitors | hit rate 12% among 420,000 | AID 686979, 2013; note: nearly all actives have a fitted effect of over 55% in size
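Chicken DT40 Tdp1-/- cells stably complemented with human TDP1 were seeded at 400 cells/well in medium containing 20 nM camptothecin, exposed to pin-transferred compounds, and grown at 37 °C for at least 48 hr. Viability was read as ATP luminescence.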
HT1080 IDH1KD tx – qHTS for induction of synthetic lethality in tumor cells producing 2HG: qHTS for the HT-1080-IDH1KD cell line; hit rate 2% among 360,000; HT-1080 IDH1 knockdown viability, ATP luminescence, 48 h; Potency, µM (highest dose often 46.1 µM), most hits filed as cytotoxic
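Using the IDH1-knockdown HT-1080 line run in the same batch and compound series as the NT line, viability after 48 h at 37 °C was determined by CellTiter-Glo luminescence and expressed as % activity.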
HT1080-NT tox – qHTS for induction of synthetic lethality in tumor cells producing 2HG: qHTS for the HT-1080-NT fibrosarcoma cell line; HT-1080-NT fibrosarcoma viability, CellTiter-Glo ATP luminescence, 48 h; Potency, µM (titrated, usually from 46.1 µM), usual class: cytotoxic; hit rate 1.6% among 360,000; AID 686970, 2013;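 note: NT is the 2HG producing partner of a matched IDH1 knockdown line; nearly all actives have a fitted effect of over 55% in size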
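Read-out is CellTiter-Glo luminescence after 10 minutes at room temperature, following 48 hours' compound treatment of HT-1080-NT cells (750 cells/well, RPMI, 5% FBS, 37 degrees C).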
IL-1B inflam inh – qHTS for Inhibitors of Inflammasome Signaling: IL-1-beta AlphaLISA Primary Screen. THP-1 LPS/ATP IL-1B secretion, AlphaLISA, 16 h; stronger effect = lower value. activity change, % at 57.5 µM. hit rate 4.7% among 360,000. AID 743279, 2014; in the data active = activity change below about -50%; inconclusive = mostly about -30% to -49%
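THP-1 cells pretreated 1 hr with compounds (up to 57.5 uM final), then stimulated with LPS (250 ng/mL final) plus ATP (1.25 mM final); secreted IL-1B measured by AlphaLISA after 16 hr, decreased signal indicating inhibition.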
DT40 TDP1 no CPT – qHTS for Inhibitors of human tyrosyl-DNA phosphodiesterase 1 (TDP1): qHTS in cells in absence of CPT; DT40 Tdp1-/- hTDP1 cells, no CPT, ATP luminescence, 48 h; Potency, µM (top dose mostly 46.2 µM), actives largely listed as inhibitors; hit rate 15% among 420,000; AID 686978, 2013; note: nearly all actives have a fitted effect of over 55% in size
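Cells were dispensed at 400 per well, compounds added by pin tool, plates incubated ≥48 hr at 37 °C, then CellTiter-Glo added for 30 min at room temperature before luminescence reading. Line: DT40 Tdp1-/- complemented with hTDP1; camptothecin omitted.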
ELG1 DNA repair – qHTS screen for small molecules that inhibit ELG1-dependent DNA repair in human embryonic kidney (HEK293T) cells expressing luciferase-tagged ELG1; HEK293T ELG1-luciferase reporter, luminescence, 16 h; DNA damage induced by 5-fluorouridine; Potency, µM (series often up to 46.1 µM), usual class: inhibitors; hit rate 2.3% among 330,000; note: nearly all actives have a fitted effect of over 55% in size
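Reporter activity after DNA damage by 5-fluorouridine is monitored. Compound-treated cells incubate 16 hr at 37 °C, then ONE-Glo is added for 30 min before luminescence reading.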
Hits are given with their value; - = inactive; ? = inconclusive; . = no result shown; ! = not confirmed by another sample; [ ] = dose if it differs, or a comment. Most compounds without a hit are left out; they make up all but 19% or so of the library. Unless noted, calls come from the whole dose curve; as a rule, active = well fitted curve in the direction sought with a large enough effect; inconclusive = small, poorly fitted or top-dose-only effect, or another doubt; inactive = no such curve, though single readings can be large; an effect the other way counts as inactive or inconclusive.

SMILES	TDP1 cell CPT	HT1080 IDH1KD tx	HT1080-NT tox	IL-1B inflam inh	DT40 TDP1 no CPT	ELG1 DNA repair
CC12CC(=O)C3C(CCC4CC=CCC43C)C1CCC2=O (configuration not stated)	-	-	-	-	?	.
Cc1ccc(/C=C2\C(=O)NC(=S)N(c3cccc(F)c3)C2=O)o1	18µM	-	-	-	?	-
CC(=O)OC1(c2ccccc2)CCN(C2CCCCC2)CC1C (configuration not stated)	-	-	-	-	?	-
C[C@@H]1O[C@@H](O[C@H]2CC[C@]3(C=O)C4CC[C@]5(C)[C@@H](C6=CC(=O)OC6)CC[C@]5(O)[C@@H]4CC[C@]3(O)C2)[C@H](O)[C@H](O)[C@H]1O (some centres not stated)	0.37µM	.	.	.	0.33µM	.
COC(=O)C1=C(c2ccc(F)cc2F)C[C@@H]2CC[C@H]1N2C(=O)NCc1ccc(C(F)(F)F)cc1	?	-	-	?	21µM	-
O=P(Oc1ccc(-c2ccccc2)cc1)(N1CC1)N1CC1	2.06µM	-	-	-	9.2µM	.
CCN(CC)P(=O)(Oc1ccccc1)Oc1ccccc1	?	-	-	-	?	-
O=C(/C=C/c1ccc(Br)cc1)NC(=S)N1C[C@H]2C[C@H](C1)c1cccc(=O)n1C2	-	-	-	-	-	-
Cc1cccc(-n2c(C)nc3ccccc3c2=O)n1	-	-	-	-	-	?
CC(=O)[C@H]1CC[C@H]2[C@@H]3CC[C@H]4C[C@H](O)CC[C@]4(C)[C@H]3C(=O)C[C@]12C	?	-	-	-	12µM!	-
C=C1[C@@H](C)[C@H]2[C@H](Cc3ccccc3)NC(=O)[C@]23OC(=O)/C=C/[C@H](O)CCC[C@@H](C)C/C=C/[C@H]3[C@@H]1O	1.84µM	0.731µM	1.3µM	-	0.651µM	.
CN=C1CN(O)C(c2ccccc2)c2cc(Cl)ccc2N1 (configuration not stated)	-	-	-	-	?	.
CC(=O)N1CCc2cc(S(=O)(=O)N3CCN(c4ccc(C)cc4)C(C)C3)ccc21 (configuration not stated)	23µM	.	.	.	21µM	.
COc1ccc(C2NCc3ccc4c(c3-n3cccc32)OCO4)cc1O (configuration not stated)	4.11µM	1.84µM	?	-	4.61µM	-
CC1C(C)N1CC(O)Cn1ccnc1[N+](=O)[O-] (configuration not stated)	?	-	-	-	?	-
CC(C)c1ccc(NC(=O)Nc2nc(C(N)CCc3ccccc3)cs2)cc1 (configuration not stated)	5.8µM	13µM	?	-106.1	4.61µM	.
Cc1cccc(C)c1-n1nnnc1C(c1cccc2ccccc12)N1CCC(n2c(=O)[nH]c3ccccc32)CC1 (configuration not stated)	15µM	-	-	-	16µM	.
Cc1cccc(C2CC(=O)Oc3c2c(=O)oc2ccccc32)c1 (configuration not stated)	-	.	.	.	-	.
CC1O[C@@H](O[C@@H]2C(O)C[C@H](O[C@@H]3C(O)C[C@@H](OC4CC[C@@]5(C)C6CC[C@]7(C)C(C8=CC(=O)OC8)CC[C@@]7(O)C6CC[C@@H]5C4)OC3C)OC2C)CC(O)[C@H]1O (some centres not stated)	1µM	.	.	.	0.73µM	.
CCOC(=O)[C@]12Cc3cc(Cl)ccc3[C@H]1N(Cc1ccccc1)C(=O)c1ccccc12	10µM	-	-	-	?	.
CCC1(C)CC(=O)NC(=O)C1	-	.	.	.	-	.
COC(=O)C1=C(c2ccc(-c3ccccc3)c(F)c2)C[C@@H]2CC[C@H]1N2C(=O)NCCOc1ccccc1	20.6µM	-	-	-	20.6µM	?
Cc1cccc(-n2c(C)nc3ccccc3c2=O)c1C	5.8µM	-	-	-	21µM	-
C=C1C(=O)O[C@@H]2C[C@@H](C)[C@@H]3C4OC4C(=O)[C@@]3(C)[C@@H](O)[C@H]12 (some centres not stated)	1µM	9.2µM	15µM	-113	0.52µM	?
CC(=O)OC1CCC2(/C=N/O)C(=CCC3C4CCC(=O)C4(C)CCC32)C1 (configuration not stated)	-	-	-	-	?	-
SMILES	TDP1 cell CPT	HT1080 IDH1KD tx	HT1080-NT tox	IL-1B inflam inh	DT40 TDP1 no CPT	ELG1 DNA repair
N[C@@H](Cc1ccc(Oc2cc(I)c(O)c(I)c2)c(I)c1)C(=O)O	-	.	.	.	-	.
CCN(CC)S(=O)(=O)c1ccc(C)c(NCC(=O)Nc2ccc(C#N)c(Cl)c2)c1	16.4µM	?	-	-	14.6µM	?
O=C(N/N=C\c1ccc(COc2ccc([N+](=O)[O-])cc2)o1)c1cccc(Cl)c1	-	-	-	-	?	?
COc1ccc(NS(=O)(=O)c2ccc3c(c2)CCCN3C(=O)C2CCC2)cc1OC	2.6µM	.	.	.	3.7µM	.
O=C1c2cccc3cccc(c23)C(=O)N1CCN1CCN(C(=S)Nc2ccccc2)CC1	?	-	-	?	?	16µM
O=C(O)Cc1ccc(OCCNC[C@H](O)c2ccccc2)cc1	-	.	.	.	?	.
COc1ccc(NC(c2ccccc2)P(=O)(Oc2ccccc2)Oc2ccccc2)cc1 (configuration not stated)	-	-	-	-	-	?
CC(=O)c1ccc(NC(=O)N2C[C@H]3C[C@@H](C2)c2cccc(=O)n2C3)cc1	-	-	-	-	-	-
Cc1cc(N(CCCl)CCCl)ccc1C=NNC(=O)Cc1cc(=O)oc2cc(O)ccc12	12µM	-	-	-59	?	.
Cc1nn(CC(=O)N2CCC3(CC2)OCCO3)c(=O)c2cc3ccccc3n12	-	-	-	-	-	-
CCOC(=O)[C@]12Cc3cc4c(cc3[C@H]1N(Cc1ccccc1)C(=O)c1ccccc12)OCO4	?	-	-	-	15µM	.
CCOC(=O)[C@]12Cc3cc(C)ccc3[C@H]1N(Cc1ccccc1)C(=O)c1cc(OC)ccc12	?	21µM	?	-96	21µM	.
CCOC(=O)c1c(C)n(CC(O)CN2CCOCC2)c2cc(Br)c(OC)cc12 (configuration not stated)	-	-	-	-	?	?
COc1ccc(C(CNC(=O)c2cc(S(=O)(=O)N3CCCCC3)ccc2C)N2CCCC2)cc1 (configuration not stated)	?	-	-	-	?	.
CN(CCc1ccccc1)C(=O)c1ccc(NC(=O)Cc2cccc([N+](=O)[O-])c2)cc1	?	-	-	-51	?	?
Oc1cc(Cl)cc(Cl)c1Cl	?	-	-	-	-	-
CCCCCn1c(=O)c(C(=O)Nc2cc(C)ccn2)c(O)c2ccccc21	7.3µM	-	-	-	7.3µM	-
COC(=O)C1=C(c2ccc(OC)c(OC)c2)C[C@@H]2CC[C@H]1N2C(=O)NCCOc1ccccc1	?	-	-	-	-	-
CN1c2cc(O)c(N=NC(N)=O)cc2CC1S(=O)(=O)O (configuration not stated)	-	.	.	.	?	.
CC(=O)N1CCN(c2ccc(OC[C@H]3CO[C@](Cn4ccnc4)(c4ccc(Cl)cc4Cl)O3)cc2)CC1	6.3µM!	-	-	-	6.3µM	?
O=C(c1ccccc1)C(CN1CCCC1)c1ccccc1 (configuration not stated)	1.84µM	13µM	20.6µM	-103.5	1.64µM	18.4µM
